Experimental data as given in PubChem BioAssay (NCATS).
Values without a mark were called inactive. Records with an inconclusive call do not appear. Entries that show only a call come without a potency. Calls of active or inactive are those of the source. Unless noted, calls come from the whole dose curve; as a rule, active = well fitted curve in the direction sought with a large enough effect; inconclusive = small, poorly fitted or top-dose-only effect, or another doubt; inactive = no such curve, though single readings can be large; an effect the other way counts as inactive or inconclusive.

Key:
[1] = target: Lysosomal acid glucosylceramidase (Homo sapiens) (UniProt P04062); assay: Glucocerebrosidase-p2 (AID 348; in the data active = potency below about 10 µM; note: potency is the fitted concentration of half-maximal effect); conditions: purified GBA, blue fluorogenic substrate, 40 min
Sequence of Lysosomal acid glucosylceramidase (Homo sapiens) (P04062 whole entry, looked up): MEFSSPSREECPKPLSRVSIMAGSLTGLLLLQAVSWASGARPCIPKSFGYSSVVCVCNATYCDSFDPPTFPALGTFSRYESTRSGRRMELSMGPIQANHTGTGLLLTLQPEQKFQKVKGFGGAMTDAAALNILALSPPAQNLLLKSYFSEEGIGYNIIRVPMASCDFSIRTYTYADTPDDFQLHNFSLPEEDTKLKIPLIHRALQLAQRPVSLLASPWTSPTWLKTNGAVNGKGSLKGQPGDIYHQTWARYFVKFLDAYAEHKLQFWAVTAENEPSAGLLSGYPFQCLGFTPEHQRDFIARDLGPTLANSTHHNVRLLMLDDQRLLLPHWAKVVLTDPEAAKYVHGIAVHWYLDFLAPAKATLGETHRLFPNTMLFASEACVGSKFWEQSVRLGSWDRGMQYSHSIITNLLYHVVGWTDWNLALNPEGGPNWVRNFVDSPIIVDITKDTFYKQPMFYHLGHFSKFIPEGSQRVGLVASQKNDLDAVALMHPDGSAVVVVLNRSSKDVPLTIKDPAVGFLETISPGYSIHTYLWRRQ
In short: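 Normal human glucocerebrosidase (0.2 nM) with blue fluorogenic substrate (80 uM final) in citrate/phosphate pH 5.9 with 10mM sodium taurocholate, 0.01% tween-20; 40 min RT, NaOH/glycine stop; fluorescence Ex 365/Em 440; AC50 from a titration from 0.6 nM upwards.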

[2] = target: Cytochrome P450 1A2 (Homo sapiens) (UniProt P05177); assay: p450-cyp1a2 (AID 410; calls by dose curve; note: potency is the fitted concentration of half-maximal effect)
Sequence of Cytochrome P450 1A2 (Homo sapiens) (P05177 whole entry, looked up): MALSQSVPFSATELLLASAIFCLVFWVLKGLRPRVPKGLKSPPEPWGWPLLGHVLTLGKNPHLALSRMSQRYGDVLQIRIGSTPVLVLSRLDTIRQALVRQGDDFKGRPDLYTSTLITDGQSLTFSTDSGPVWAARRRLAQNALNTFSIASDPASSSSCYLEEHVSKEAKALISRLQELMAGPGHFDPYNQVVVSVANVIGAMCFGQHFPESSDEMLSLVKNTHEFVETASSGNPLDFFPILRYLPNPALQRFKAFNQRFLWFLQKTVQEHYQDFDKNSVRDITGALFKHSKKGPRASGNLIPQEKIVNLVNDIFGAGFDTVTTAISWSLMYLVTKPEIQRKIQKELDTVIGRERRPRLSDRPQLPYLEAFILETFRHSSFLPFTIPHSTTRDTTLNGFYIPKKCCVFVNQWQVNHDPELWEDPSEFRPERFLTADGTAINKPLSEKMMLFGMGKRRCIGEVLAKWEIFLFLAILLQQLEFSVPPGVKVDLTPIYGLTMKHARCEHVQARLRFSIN
In short: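 20nM CYP1A2, 100uM Luciferin-ME (=Km), 100mM KPO4; cpd 10 min RT; +NADPH regen, 60 min RT; stop/detect 20 min; luminescence. Normalized to furafylline 57 uM = full inhibition.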

[3] = target: Glucocorticoid receptor (Homo sapiens) (UniProt P04150); assay: GR-GFP Redistribution (AID 450;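 active = compounds whose dose series gives a full or clear partial fitted curve of increased nuclear translocation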; note: potency is the fitted concentration of half-maximal effect); conditions: U2OS GR-GFP nuclear translocation, laser cytometry, 2 h
[4] = target: Glucocorticoid receptor (Homo sapiens) (UniProt P04150); assay: GR-EFC Redistribution (AID 451; calls by dose curve; note: potency is the fitted concentration of half-maximal effect); conditions: CHO-K1 GR-EFC translocation, beta-gal luminescence, 2 h
In short: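 Translocation of GR-ED fusion to nuclear EA restores b-gal, read by luminescence after 1 h room-temperature detection. Engineered CHO-K1 biosensor cells, 1,000/well, exposed 2 h at 37 C to titrations up to 46 uM final.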

[5] = target: Mitogen-activated protein kinase 10 (Mus musculus) (UniProt Q61831); assay: JNK3 AlphaScreen Assay (AID 530; active = well fitted curve in either direction with a large enough effect, not every such curve was filed as active;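 note: kinase came from lysate of stimulated human HepG2 cells; signal reports phosphorylation of biotinylated GST-cJun 1-79 at Ser73 with 10 µM ATP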)
In short: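 Kinase buffer: 20 mM Tris-HCl pH 7.6, 10 mM MgCl2, 1 mM DTT, 0.1 mM Na3VO4, 0.01% Tween-20; ATP 10 uM. Substrate biotin-GST-cJun(1-79), enzyme from activated HepG2 lysates. Detection by Ser73 phospho-antibody AlphaScreen.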

[6] = target: Dual specificity protein kinase CLK4 (Homo sapiens) (UniProt Q9HAZ1); assay: qHTS Assay for Inhibitors of CDC-like Kinase 4 (Kinase-Glo Assay) (AID 1770); note: nearly all actives have a fitted effect of over 65% in size
In short: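 Recombinant human Clk4 (25 nM) phosphorylated RS repeat peptide (100 uM) with 1 uM ATP in Tris pH 7.5/MgCl2/EGTA/DTT/Triton buffer for 4.5 h at room temperature. Residual ATP was quantified by Kinase-Glo luciferase luminescence.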

[7] = target: Dual specificity protein kinase CLK4 (Homo sapiens) (UniProt Q9HAZ1); assay: qHTS Assay for Inhibitors of CDC-like Kinase 4 (ADP-Glo Assay) (AID 1771); note: nearly all actives have a fitted effect of over 70% in size
In short: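 25 nM Clk4, 100 uM RS peptide, 1 uM ATP (final); 2 mM MgCl2, 0.5 mM EGTA, 2.5 mM DTT, 0.01% Triton X-100; 1 hr RT. ADP-Glo readout: ATP depletion 45 min, conversion/luciferase 30 min, luminescence.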

[8] = target: Dual specificity protein kinase CLK4 (Homo sapiens) (UniProt Q9HAZ1); assay: qHTS Assay for Inhibitors of CDC-like Kinase 4 (ADP-FP Assay) (AID 1795); note: nearly all actives have a fitted effect of over 60% in size
In short: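 Recombinant human Clk4 (6.25 nM) phosphorylated RS repeat peptide (100 uM) with 1 uM ATP in Tris pH 7.5/MgCl2/EGTA/DTT/Triton buffer for one hour. ADP was quantified by Transcreener competitive fluorescence polarization against an ADP calibration curve.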

[9] = target: Ubiquitin carboxyl-terminal hydrolase 1 (Homo sapiens) (UniProt O94782); assay: Inhibitors of USP1/UAF1: Pilot qHTS (AID 504865);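 note: rhodamine fluorescence freed from ubiquitin-rhodamine substrate followed over time; top concentration of the series differs between compounds; nearly all actives have a fitted effect of over 35% in size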
Sequence of Ubiquitin carboxyl-terminal hydrolase 1 (Homo sapiens) (O94782 whole entry, looked up): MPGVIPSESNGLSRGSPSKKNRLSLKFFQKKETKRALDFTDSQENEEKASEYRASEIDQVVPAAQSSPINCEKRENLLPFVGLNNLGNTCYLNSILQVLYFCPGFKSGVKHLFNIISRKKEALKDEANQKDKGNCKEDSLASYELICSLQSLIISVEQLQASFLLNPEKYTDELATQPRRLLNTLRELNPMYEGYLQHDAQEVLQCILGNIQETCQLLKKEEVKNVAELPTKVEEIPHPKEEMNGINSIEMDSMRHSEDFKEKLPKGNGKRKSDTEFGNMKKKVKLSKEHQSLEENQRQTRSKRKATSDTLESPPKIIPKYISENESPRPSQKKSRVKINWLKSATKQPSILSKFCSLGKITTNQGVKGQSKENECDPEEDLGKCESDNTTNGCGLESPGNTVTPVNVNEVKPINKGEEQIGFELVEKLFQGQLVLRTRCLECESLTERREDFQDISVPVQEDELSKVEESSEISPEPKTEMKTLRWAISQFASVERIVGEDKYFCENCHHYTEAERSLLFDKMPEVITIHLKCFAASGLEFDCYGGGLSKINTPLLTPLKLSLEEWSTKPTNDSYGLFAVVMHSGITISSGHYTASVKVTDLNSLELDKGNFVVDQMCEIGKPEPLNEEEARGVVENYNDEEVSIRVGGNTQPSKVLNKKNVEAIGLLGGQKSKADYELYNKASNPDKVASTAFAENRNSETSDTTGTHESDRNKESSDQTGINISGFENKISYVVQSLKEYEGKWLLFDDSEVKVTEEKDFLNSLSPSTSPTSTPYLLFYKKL
In short: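 USP1/UAF1 complex (1nM) preincubated with compound 15 min at room temperature, then Ub-Rho substrate (150nM final) added. Fluorescence read kinetically at 480/540 nm, 6 reads every 60 seconds. Buffer: 50mM HEPES pH 7.8, 0.5mM EDTA, 0.1 mg/ml BSA, 1mM TCEP, 0.01% Tween-20.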

[10] = Primary qHTS for small molecule stabilizers of the endoplasmic reticulum resident proteome: Secreted ER Calcium Modulated Protein (SERCaMP) assay (AID 1508630)
In short: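 The SH-SY5Y reporter protocol was run at 3 concentrations up to 38.3 uM (primary) or 11 concentrations (follow-up): 16 h compound, 100 nM thapsigargin for 4 h, then extracellular luciferase luminescence.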

[11] = target: Rap guanine nucleotide exchange factor 3 (Homo sapiens) (UniProt O95398); assay: Confirmatory qHTS for antagonist of cAMP-regulated guanine nucleotide exchange factor 3 (EPAC1) (AID 1645880); note: nearly all actives have a fitted effect of over 55% in size
Sequence of Rap guanine nucleotide exchange factor 3 (Homo sapiens) (O95398 whole entry, looked up): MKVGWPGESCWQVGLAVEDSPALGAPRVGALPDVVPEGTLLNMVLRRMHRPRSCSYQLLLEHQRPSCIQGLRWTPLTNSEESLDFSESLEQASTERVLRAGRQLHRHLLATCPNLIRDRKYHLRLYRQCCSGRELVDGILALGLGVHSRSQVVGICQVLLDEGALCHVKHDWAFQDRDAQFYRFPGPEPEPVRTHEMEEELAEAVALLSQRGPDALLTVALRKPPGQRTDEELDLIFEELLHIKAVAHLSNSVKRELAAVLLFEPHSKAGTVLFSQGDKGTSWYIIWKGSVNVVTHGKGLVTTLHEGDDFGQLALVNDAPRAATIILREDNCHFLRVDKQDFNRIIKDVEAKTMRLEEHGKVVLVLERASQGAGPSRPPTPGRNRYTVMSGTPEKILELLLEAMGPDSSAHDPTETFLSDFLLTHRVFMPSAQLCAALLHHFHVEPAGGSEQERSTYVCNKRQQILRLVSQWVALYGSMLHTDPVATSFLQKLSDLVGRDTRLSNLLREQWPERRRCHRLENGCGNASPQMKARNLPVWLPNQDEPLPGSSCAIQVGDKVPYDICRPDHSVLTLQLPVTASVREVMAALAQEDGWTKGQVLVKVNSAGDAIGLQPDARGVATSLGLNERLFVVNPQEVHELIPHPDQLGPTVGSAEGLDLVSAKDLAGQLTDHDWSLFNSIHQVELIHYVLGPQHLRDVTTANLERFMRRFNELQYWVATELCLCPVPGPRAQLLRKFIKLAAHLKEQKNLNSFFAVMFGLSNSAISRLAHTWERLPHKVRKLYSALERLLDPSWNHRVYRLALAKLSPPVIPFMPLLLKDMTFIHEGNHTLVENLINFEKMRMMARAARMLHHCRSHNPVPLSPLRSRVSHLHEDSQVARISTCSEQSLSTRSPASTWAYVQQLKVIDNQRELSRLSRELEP
In short: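 Released BODIPY-GDP fluoresces less than Rap1-bound BODIPY-GDP; the signal is followed at 480/540 nm at 5-min intervals over 30 min, after 5 min at room temperature. Reactions contain 100 nM EPAC1, 250 nM RAP1B-BODIPY-GDP and 50 uM GDP; results are normalized to ATA and DMSO.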

[12] = target: Rap guanine nucleotide exchange factor 3 (Homo sapiens) (UniProt O95398); assay: Confirmatory qHTS for agonist of cAMP-regulated guanine nucleotide exchange factor 3 (EPAC1) (AID 1645881);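 note: EPAC1 catalysed release of BODIPY-GDP from Rap1B seen as fluorescence loss; nearly all actives have a fitted effect of over 75% in size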
[13] = target: Rap guanine nucleotide exchange factor 4 (Homo sapiens) (UniProt Q8WZA2); assay: Confirmatory qHTS for agonist of cAMP-regulated guanine nucleotide exchange factor 4 (EPAC2) (AID 1645884);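 note: nucleotide exchange releases bodipy-GDP from Rap1 and this lowers its fluorescence; nearly all actives have a fitted effect of over 65% in size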
Sequence of Rap guanine nucleotide exchange factor 4 (Homo sapiens) (Q8WZA2 whole entry, looked up): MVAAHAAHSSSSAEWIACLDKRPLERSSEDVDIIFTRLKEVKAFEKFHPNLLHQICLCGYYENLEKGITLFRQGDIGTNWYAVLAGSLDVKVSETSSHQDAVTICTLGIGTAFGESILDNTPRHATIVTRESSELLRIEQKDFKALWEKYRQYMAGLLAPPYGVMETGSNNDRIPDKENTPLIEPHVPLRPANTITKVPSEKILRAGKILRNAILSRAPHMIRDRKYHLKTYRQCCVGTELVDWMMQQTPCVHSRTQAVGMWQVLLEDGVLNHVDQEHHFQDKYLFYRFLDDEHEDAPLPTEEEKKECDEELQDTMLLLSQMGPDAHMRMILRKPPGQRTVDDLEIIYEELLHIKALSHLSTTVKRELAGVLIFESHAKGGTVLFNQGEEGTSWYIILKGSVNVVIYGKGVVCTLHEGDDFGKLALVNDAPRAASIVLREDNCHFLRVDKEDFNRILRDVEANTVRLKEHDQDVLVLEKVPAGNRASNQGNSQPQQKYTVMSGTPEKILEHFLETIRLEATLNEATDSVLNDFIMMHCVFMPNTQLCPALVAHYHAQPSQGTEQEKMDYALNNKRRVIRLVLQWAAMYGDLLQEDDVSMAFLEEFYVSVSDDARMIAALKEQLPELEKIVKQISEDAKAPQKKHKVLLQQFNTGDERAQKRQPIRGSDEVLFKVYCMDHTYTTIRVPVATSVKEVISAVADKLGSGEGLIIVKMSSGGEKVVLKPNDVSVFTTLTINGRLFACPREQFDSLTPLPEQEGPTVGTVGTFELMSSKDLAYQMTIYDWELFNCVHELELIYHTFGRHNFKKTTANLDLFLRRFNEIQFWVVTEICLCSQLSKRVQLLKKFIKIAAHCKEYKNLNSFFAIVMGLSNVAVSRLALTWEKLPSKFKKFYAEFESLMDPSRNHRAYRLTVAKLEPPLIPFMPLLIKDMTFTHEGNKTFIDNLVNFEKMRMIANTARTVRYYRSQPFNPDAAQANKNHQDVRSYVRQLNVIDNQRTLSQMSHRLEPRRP

[14] = target: Rap guanine nucleotide exchange factor 4 (Homo sapiens) (UniProt Q8WZA2); assay: Confirmatory qHTS for antagonist of cAMP-regulated guanine nucleotide exchange factor 4 (EPAC2) (AID 1645885); note: nearly all actives have a fitted effect of over 25% in size
[15] = AP1 Signaling Pathway (AID 357; active = well fitted curve in either direction with a large enough effect, not every such curve was filed as active); conditions: ME-180 AP-1-bla reporter, EGF-induced, beta-lactamase ratio, 5 h; at 7.69 µM (top of the series) unless noted
In short: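 ME-180 cells with beta-lactamase reporter under AP-1 response element, stimulated with EC50 EGF; compounds tested in titration series, 5 h at 37 °C. CCF4 substrate added 2.5 h at room temperature; 460/530 nm emission ratio gave %activity and AC50.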

[16] = NFAT Signaling Pathway (AID 444; active = well fitted curve in either direction with a large enough effect, not every such curve was filed as active;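 note: carbachol stimulus at about its EC50 of 1 µM final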); conditions: Jurkat NFAT-bla M1, carbachol, beta-lactamase ratio, 5 h; at 7.69 µM (top of the series) unless noted
In short: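 Read-out: CCF4 FRET ratio (460 nm/530 nm) after 1 h RT dye loading, used for %activity and AC50 from titration series. Cells: Jurkat NFAT-β-lactamase/M1 line, treated with compound plus 1 uM carbachol for 5 h, 37 °C.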

[17] = Stat Signaling Pathway (AID 446; active = well fitted curve in either direction with a large enough effect, not every such curve was filed as active;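 note: ME-180 cervical cancer cells given 40 pM IL-6 alongside compound; SIE-controlled beta-lactamase reporter measured as 460/530 nm FRET emission ratio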); conditions: ME-180 (cervical carcinoma) SIE beta-lactamase reporter, IL-6 stimulated, 5 h; at 7.69 µM (top of the series) unless noted
In short: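 Emission at 460 and 530 nm (excitation 405 nm) reports SIE-controlled beta-lactamase in ME-180 cells. Cells received compound with 40 pM IL-6 for 5 hrs at 37 C; data scaled between 300 pM IL-6 and 125 nM JAK-inhibitor controls.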

[18] = target: 3',5'-cyclic-AMP phosphodiesterase 4B (Homo sapiens) (UniProt Q07343); assay: qHTS Assay for Inhibitors of PDE-IV (AID 607; active = well fitted activation curve with a large enough effect in the main read-out, with a control signal flat, not every such curve was filed as active)
Sequence of 3',5'-cyclic-AMP phosphodiesterase 4B (Homo sapiens) (Q07343 whole entry, looked up): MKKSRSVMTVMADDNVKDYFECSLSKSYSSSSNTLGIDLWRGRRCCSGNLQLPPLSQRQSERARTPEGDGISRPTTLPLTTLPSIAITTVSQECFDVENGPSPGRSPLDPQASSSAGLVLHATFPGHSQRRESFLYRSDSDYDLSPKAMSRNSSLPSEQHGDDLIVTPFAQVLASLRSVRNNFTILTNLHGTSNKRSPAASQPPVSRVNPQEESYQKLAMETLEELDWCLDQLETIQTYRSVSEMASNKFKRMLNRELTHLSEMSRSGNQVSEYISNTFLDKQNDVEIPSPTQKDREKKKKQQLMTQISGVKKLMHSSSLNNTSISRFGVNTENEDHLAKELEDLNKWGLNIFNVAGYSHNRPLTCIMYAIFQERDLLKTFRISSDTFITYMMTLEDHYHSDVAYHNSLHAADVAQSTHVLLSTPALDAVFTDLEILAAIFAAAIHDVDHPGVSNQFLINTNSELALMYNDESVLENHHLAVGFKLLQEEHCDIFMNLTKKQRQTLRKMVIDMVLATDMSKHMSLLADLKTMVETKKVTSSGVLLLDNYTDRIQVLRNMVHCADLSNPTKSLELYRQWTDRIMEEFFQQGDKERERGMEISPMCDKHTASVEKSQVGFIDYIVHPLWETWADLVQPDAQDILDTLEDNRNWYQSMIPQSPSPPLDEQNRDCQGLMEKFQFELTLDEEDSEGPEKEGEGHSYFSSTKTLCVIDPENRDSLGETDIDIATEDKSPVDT
In short: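 The readout is membrane depolarisation from a cAMP-sensing CNG channel, detected with a potential dye at ex 535/em 590. Cells were HEK293-derived (endogenous PDE-IV) at 1000 cells/well, titrated up to 22.9 uM final.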

[19] = target: Cytochrome P450 3A4 (Homo sapiens) (UniProt P08684); assay: qHTS Assay for Activators of Cytochrome P450 3A4 (AID 885); note: nearly all actives have a fitted effect of over 65% in size
Sequence of Cytochrome P450 3A4 (Homo sapiens) (P08684 whole entry, looked up): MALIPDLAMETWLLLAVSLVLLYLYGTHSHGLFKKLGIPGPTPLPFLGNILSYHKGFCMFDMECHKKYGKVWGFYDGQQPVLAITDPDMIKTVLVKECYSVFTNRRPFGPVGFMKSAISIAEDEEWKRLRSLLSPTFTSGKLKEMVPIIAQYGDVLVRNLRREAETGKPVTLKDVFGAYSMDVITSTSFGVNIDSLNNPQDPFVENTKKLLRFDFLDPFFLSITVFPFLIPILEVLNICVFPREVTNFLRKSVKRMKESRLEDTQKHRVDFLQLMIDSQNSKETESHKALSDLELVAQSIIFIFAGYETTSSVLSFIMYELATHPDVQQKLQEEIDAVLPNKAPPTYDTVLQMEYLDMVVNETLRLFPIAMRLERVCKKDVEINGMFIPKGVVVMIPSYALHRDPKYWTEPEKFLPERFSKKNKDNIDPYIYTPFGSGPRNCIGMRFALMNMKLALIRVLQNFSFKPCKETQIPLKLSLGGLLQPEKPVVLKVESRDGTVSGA
In short: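 Activators are scored by enhanced luminescence from CYP3A4 conversion of luciferin-PPXE (25uM, equal to KM) to luciferin, after 60 min at RT with an NADPH-regenerating system.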

[20] = target: Cytochrome P450 3A4 (Homo sapiens) (UniProt P08684); assay: qHTS Assay for Inhibitors and Substrates of Cytochrome P450 3A4 (AID 884); note: nearly all actives have a fitted effect of over 50% in size; note: potency is the fitted concentration of half-maximal effect
In short: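 Luminescent readout of luciferin produced by CYP3A4 (20 nM) dealkylation of Luciferin-PPXE, 25 uM (its KM). NADPH-driven reaction ran 60 min at RT after 10 min compound preincubation; data scaled to 57 uM ketoconazole as 100% inhibition.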

Q: What does the source list for `COc1ccc(-n2c(=O)c(-c3ccc(Cl)cc3)nc3cnc(N(C)C)nc32)cc1`?
A: Potency [1]: > 11.4 µM; Potency [2]: 10 µM (active); Potency [3]: > 9.22 µM; Potency [4]: > 46 µM; Potency [5]: inactive; Potency [6]: inactive; Potency [7]: inactive; Potency [8]: inactive; Potency [9]: inactive; outcome [10]: inactive; Potency [11]: inactive; Potency [12]: inactive; Potency [13]: inactive; Potency [14]: inactive

Q: With `COc1ccc(Oc2ncc3nc(-c4cc(F)cc(F)c4)c(=O)n(C[C@H]4CCCO4)c3n2)cc1` as the compound, how does the Potency [1] read?
A: > 11.4 µM

Q: And the activity change, negative = inhibition [15]?
A: -5.29%

Q: And the activity change, negative = inhibition [16]?
A: -11.6%

Q: And the activity, negative = inhibition [17]?
A: -0.431%

Q: What about the Potency [3] of the same compound?
A: > 9.22 µM

Q: What about the Potency [4] of the same compound?
A: > 46 µM

Q: And the Potency [5]?
A: inactive

Q: What about the Potency [18] of the same compound?
A: inactive

Q: And the Potency [8]?
A: inactive

Q: And the Potency [9]?
A: inactive

Q: What about the outcome [10] of the same compound?
A: inactive

Q: And the Potency [11]?
A: inactive

Q: And the Potency [12]?
A: inactive

Q: What about the Potency [13] of the same compound?
A: inactive

Q: And the Potency [14]?
A: inactive

Q: With `O=C(c1cccc(F)c1)N1CCC2(CCCN(c3cccc(-c4ccccc4)c3)C2)CC1` as the compound, how does the Potency [1] read?
A: > 11.4 µM

Q: What about the activity change, negative = inhibition [15] of the same compound?
A: 11.6%

Q: What about the Potency [2] of the same compound?
A: 15.8 µM (active)

Q: What about the activity change, negative = inhibition [16] of the same compound?
A: -6.68%

Q: And the activity, negative = inhibition [17]?
A: 7.29%

Q: And the Potency [4]?
A: > 46 µM

Q: What about the Potency [5] of the same compound?
A: inactive

Q: And the Potency [18]?
A: inactive

Q: And the Potency [19]?
A: inactive

Q: And the outcome [10]?
A: inactive

Q: What about the Potency [11] of the same compound?
A: inactive

Q: What about the Potency [12] of the same compound?
A: inactive

Q: What about the Potency [13] of the same compound?
A: inactive

Q: What about the Potency [14] of the same compound?
A: inactive

Q: Which Potency [1] does the source give for `COC(=O)N1CCC2(CC1)CCN(c1cccc(-c3ccccc3)c1)CC2` here?
A: > 11.4 µM

Q: And the activity change, negative = inhibition [15]?
A: -18.3%

Q: What about the Potency [2] of the same compound?
A: inactive

Q: What about the activity, negative = inhibition [17] of the same compound?
A: 13%

Q: What about the Potency [4] of the same compound?
A: > 46 µM

Q: And the Potency [5]?
A: inactive

Q: What about the Potency [18] of the same compound?
A: inactive

Q: What about the Potency [20] of the same compound?
A: inactive

Q: And the outcome [10]?
A: inactive

Q: What about the Potency [11] of the same compound?
A: inactive

Q: And the Potency [12]?
A: inactive

Q: And the Potency [13]?
A: inactive

Q: Which results are given for `O=c1cnc2cnc(Oc3ccccc3)nc2n1C1CC1`?
A: Potency [1]: > 11.4 µM; activity change, negative = inhibition [15]: -14%; Potency [2]: 7.94 µM (active); activity change, negative = inhibition [16]: -5.78%; activity, negative = inhibition [17]: -13.1%; Potency [3]: > 9.22 µM; Potency [4]: > 46 µM; Potency [5]: inactive; Potency [18]: inactive; Potency [6]: inactive; Potency [7]: inactive; Potency [8]: inactive; Potency [9]: inactive; outcome [10]: inactive

Q: Which Potency [1] does the source give for `CN(C)C(=O)c1ccc(-c2cncnc2NCc2ccccc2)cc1` here?
A: > 11.4 µM

Q: And the activity change, negative = inhibition [15]?
A: 8.88%

Q: What about the Potency [2] of the same compound?
A: 20 µM (active)

Q: And the activity change, negative = inhibition [16]?
A: -3.31%

Q: And the activity, negative = inhibition [17]?
A: 9.3%

Q: And the Potency [3]?
A: > 46 µM

Q: And the Potency [4]?
A: > 46 µM

Q: And the Potency [5]?
A: inactive

Q: What about the Potency [18] of the same compound?
A: inactive

Q: And the Potency [20]?
A: 2.51 µM (active)

Q: And the Potency [19]?
A: inactive

Q: And the Potency [6]?
A: inactive

Q: And the Potency [7]?
A: inactive

Q: And the Potency [8]?
A: inactive

Q: And the Potency [9]?
A: inactive

Q: What about the outcome [10] of the same compound?
A: inactive
